High-throughput results as filed in PubChem.
Pf growth 96h: Primary qHTS for delayed death inhibitors of the malarial parasite plastid, 96 hour incubation; P. falciparum luciferase reporter growth, 96 h; Potency, µM (highest dose often 28.7 µM), actives largely listed as inhibitors; hit rate 6.9% among 320,000
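Delayed-death screen, second-generation endpoint: infected erythrocytes, 2% hematocrit, 0.05% parasitemia final; 96 hours at 37 C, 5% CO2; luciferase detection reagent; luminescence decrease equals reduced growth.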
LmPK inh: qHTS Assay for Inhibitors of Leishmania Mexicana Pyruvate Kinase (LmPK). purified LmPK, Kinase-Glo ATP luminescence, 1 h. Potency, µM (highest dose often 57.5 µM), usual class: inhibitors. hit rate 0.37% among 290,000
Target sequence (Q27686 whole entry, looked up): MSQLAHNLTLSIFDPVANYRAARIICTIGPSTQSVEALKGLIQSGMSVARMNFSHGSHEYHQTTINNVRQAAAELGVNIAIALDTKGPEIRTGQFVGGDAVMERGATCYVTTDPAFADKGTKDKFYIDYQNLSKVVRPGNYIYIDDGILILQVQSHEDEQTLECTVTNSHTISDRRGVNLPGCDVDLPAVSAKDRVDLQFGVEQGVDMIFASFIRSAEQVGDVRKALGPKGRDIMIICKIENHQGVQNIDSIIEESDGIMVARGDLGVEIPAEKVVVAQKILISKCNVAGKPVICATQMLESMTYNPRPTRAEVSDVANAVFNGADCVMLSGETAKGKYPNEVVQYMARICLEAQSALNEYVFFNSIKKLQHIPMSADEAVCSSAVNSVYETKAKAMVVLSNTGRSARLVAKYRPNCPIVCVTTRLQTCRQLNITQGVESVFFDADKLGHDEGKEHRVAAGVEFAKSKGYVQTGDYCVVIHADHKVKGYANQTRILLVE
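0.1 nM LmPK, 0.5 mM PEP, 0.1 mM ADP; 50 mM imidazole pH 7.2, 7 mM MgCl2, 50 mM KCl; 1 h RT. Kinase-Glo luminescence readout, normalized to no-enzyme (full inhibition) and uninhibited wells.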
Shiga toxin inh: A qHTS for Small Molecule Inhibitors of Shiga Toxin; Vero cells, Shiga toxin protein synthesis inhibition reporter; inhibition, % at 38.7 µM; hit rate 9.2% among 290,000; AID 2315, 2010; in the data active = inhibition mostly above about 28%, no sharp cut-off; inactive = mostly below about 43%
Pf growth 48h: Primary qHTS for delayed death inhibitors of the malarial parasite plastid, 48 hour incubation; P. falciparum luciferase growth in erythrocytes, 48 h; hit rate 5.9% among 310,000; Potency, µM (top dose mostly 28.7 µM), most hits filed as inhibitors
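Growth was read as firefly luciferase luminescence after a 48 h, 37 C, 5% CO2 exposure of compounds to reporter-bearing P. falciparum cultures (0.1% parasitemia, 2% hematocrit final) in Albumax-supplemented RPMI 1640.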
CHX counter: Cycloheximide Counterscreen for Small Molecule Inhibitors of Shiga Toxin. cell reporter, cycloheximide protein synthesis inhibition counterscreen. max response, %. hit rate 12% among 300,000. AID 2314, 2010; in the data active = max response mostly above about 13%, no sharp cut-off; inactive = mostly below about 14%; note: read at 38.3 µM for the half of the compounds with a filed dose
Numbers stand for hits; - = inactive; ? = inconclusive; . = no result given; [ ] = another dose, or the depositor's remark. This is a sample that favours compounds with a hit; in the whole collection about 22% have one here. Unless noted, calls come from the whole dose curve; as a rule, active = well fitted inhibition curve with a large enough effect; inconclusive = small, poorly fitted or top-dose-only effect, or another doubt; inactive = no such curve, though single readings can be large or run the other way.

SMILES | Pf growth 96h | LmPK inh | Shiga toxin inh | Pf growth 48h | CHX counter
CC1=C(C)CC(C(=O)NCC(=O)c2ccccc2)C(C(=O)O)C1 (stereo not given) | - | - | 70 | . | 40
CCOc1ccc(Cn2nnc(C(=O)NCCc3ccc(Cl)cc3)c2N)cc1 | 5.2µM | - | - | . | -
Cc1ccc(/C=N/Nc2ccc(C(=O)O)cc2)s1 | - | - | - | - | -
O=C(Nc1ccc(NC(=O)C2CC2)cc1)c1cccs1 | 10.4µM | - | 66.8 | - | 43.1
Cc1ccc(C)c(OCCC(=O)OCC(=O)NCc2ccc(F)cc2)c1 | - | - | - | - | -
C/C(=C\C(=O)c1ccccc1)Nc1ccc(N2CCOCC2)cc1 | - | - | - | . | -
CSc1ncc(Cl)c(C(=O)Nc2ccccc2Br)n1 | - | - | - | - | -
CC1CC(C)CN(CCCNC(=O)C2CCCN(S(=O)(=O)N3CC(C)CC(C)C3)C2)C1 (stereo not given) | - | - | - | - | -
Cc1nnc2ccc(-c3ccc(NC(=O)c4ccco4)cc3)nn12 | ? | - | - | - | 14
CCn1cc(C(C)NC(=O)Nc2ccccc2C(=O)OC)c(C)n1 (stereo not given) | - | - | - | - | -
O=C(Nc1ccc(N2CCOCC2)cc1)c1ccc([N+](=O)[O-])cc1 | - | - | 84.5 | - | 28.0
CC1CCCCN1C(=O)CN1C(=O)c2ccccc2S1(=O)=O (stereo not given) | - | . | . | - | .
CCOc1cc(/C=N/Nc2nc(Nc3ccccc3)nc(N3CCCCC3)n2)ccc1OCC(=O)O | - | - | - | - | -
CC(C)c1ccc(NC(=O)[C@@H](C)NC(=O)[C@@H]2Cc3ccccc3CN2)cc1 | - | - | - | - | -
CCCN(c1ccccc1C(=O)O)S(=O)(=O)c1ccc2c(c1)n(C)c(=O)n2C | 0.83µM | - | - | - | -
CCOc1ccc(C(=O)OCC(=O)N2CCCC2)cc1OCC | - | - | - | - | -
O=C(CN1CCN(S(=O)(=O)c2ccc(Cl)cc2)CC1)Nc1ccc(F)cc1F | - | - | - | - | 17.0
O=[N+]([O-])c1ccc(C(O)C[n+]2ccccc2)cc1 (stereo not given) | 7.4µM | - | . | - | -
CN(C)CCCC(=O)c1ccc2c(c1)OCO2 | . | - | - | - | -
CCc1ccc(NC(=O)CSCCO)cc1 | - | - | 37 | - | -
CN=C(Nc1ccc(Cl)cc1)c1ccc(C(F)(F)F)cc1 | - | - | - | - | 15
Cn1c(N)c(C(=O)CSc2nnc(-c3c[nH]c4ccccc34)n2C2CC2)c(=O)[nH]c1=O | 6.6µM | . | . | ? | .
O=C(NCCOc1ccccc1F)c1ccc2c(=O)n3c(nc2c1)CCC3 | - | . | . | - | .
O=C(O)CNc1nc(-c2ccccc2)nc2ccccc12 | - | - | - | - | -
O=C(CCCSc1nnc(SCCCC(=O)c2ccc(F)cc2)s1)c1ccc(F)cc1 | ? | - | - | ? | -
SMILES | Pf growth 96h | LmPK inh | Shiga toxin inh | Pf growth 48h | CHX counter
CC(C)(C)NCc1cc(Cl)ccc1OCc1ccccc1F | 8.28µM | - | - | -[5.75 µM] | -
CCC(=O)NC(=S)Nc1ccc(S(=O)(=O)NC2CCCCC2)cc1 | ? | - | - | - | -
CCn1ccc(C(=O)Nc2ccc3c(c2)CCC3)n1 | - | - | 113.2 | - | -
CC(=O)Nc1ccc(OCC(=O)N2CCC(Cc3ccccc3)CC2)cc1 | - | - | - | - | -
CC[C@H](C)[C@H](NC(=O)[C@@H](NC(=O)[C@@H](CC(=O)NO)Cc1ccccc1)[C@@H](C)CC)C(=O)O | . | . | - | . | -
CCOC(=O)C1=C(N)Oc2cc(O)ccc2C1c1ccc(F)cc1F (stereo not given) | ? | - | - | - | -
O=C(CCS(=O)(=O)c1cccc2nonc12)NCc1ccc(Cl)cc1 | - | - | - | - | -
CCc1ccccc1NC(=O)C1CCCN(S(=O)(=O)c2ccc3c(c2)CC(C)N3C(C)=O)C1 (stereo not given) | 13µM | - | - | ? | -
Cc1ccc(NC(=O)c2cc(C(=O)c3cc(Cl)ccc3O)cn(-c3ccc(C)cc3)c2=O)cc1 | 0.19µM | - | - | 0.33µM | -
Cc1nc(N2CCC(C(N)=O)CC2)c2nnn(Cc3ccccc3)c2n1 | - | - | - | ? | -
COc1ccc(-c2cc(C3C4C=CCCC4(C)C(=O)N3Cc3ccccc3)ccc2F)cc1 (stereo not given) | . | . | - | . | -
CC(C)(C)c1ccc(C(=O)Nc2ncn[nH]2)cc1 | - | - | 75.0 | - | 33.2
CCCC(=O)Nc1c(I)cc(I)c(C[C@H](CC)C(=O)O)c1I | - | . | . | - | .
CN(Cc1ccccc1)C(=O)c1[nH]cnc1C(=O)Nc1cccc(Cl)c1 | ? | . | . | - | .
